Here are results for 93 compounds from PubChem BioAssay AID602163 (The Scripps Research Institute Molecular Screening Center, 2012).

Values joined by “and” are separate entries in the source; they are usually repeats but may differ in a detail not shown here. Equal values may be shown once. About 1,100 (0.31%) of roughly 360,000 compounds were called active. The list comes from a sample in which actives are over-represented; it also holds similar structures and randomly drawn compounds. Unmarked numbers belong to inactive results. No stated cut-off is given here; in the data, active means activation above about 7.5%; inactive means the rest.

The test relates to Methionine sulfoxide reductase A (Bos taurus). Put plainly: activation of methionine sulfoxide reductase A – biochemical, absorbance, bovine, HTS, primary screen (AID 602163).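 Further: 0% = vehicle and 100% = reference activator.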 The settings on record: purified bovine MsrA, absorbance read-out; at 10.6 µM; active compounds read high.
Turning to `CC1CCC2CCCCC2N1C(=O)c1cc([N+](=O)[O-])cc([N+](=O)[O-])c1` (stereo not drawn), the activation was -1.47%.
Take `CC1=NNC(=O)C1CCC(=O)N/N=C(\C)c1ccc(Cl)cc1` (stereo not drawn): the activation is 19.6% (active).
In the case of `CSc1ccc(CN(C)CC(=O)NCc2ccc(F)cc2)cc1`, the activation was -2.54%.
The figure for `Cc1ccc(COC(=O)CN2C(=O)NC3(CCCC3)C2=O)cc1` is 10.9% (active).
As to `NC(=O)COc1ccc(/C=N/NC(=O)C2CCCN2S(=O)(=O)c2ccc(Cl)cc2)cc1` (stereo not drawn), the activation was 8.7% (active).
For the compound `Nn1c(SCC(=O)Nc2ccc3c(c2)CCC3)nnc1C1CC1`, the activation was 0.99%.
In the case of `Brc1ccc(-c2n(-c3ccccn3)c3ccccc3[n+]2-c2ccccn2)cc1`, the activation was -3.31%.
The figure for `O=C(O)/C=C/c1cn(Cc2ccccc2)nc1-c1cccs1` is 9.05% (active); for `CCOc1ccc(CCNC(=O)COC(=O)C2CCN(S(=O)(=O)c3ccccc3)CC2)cc1OCC` it is -3.79%; for `CC[C@]1(O)C[C@@H]2CN(CCc3c([nH]c4ccccc34)[C@@](C(=O)OC)(c3cc4c(cc3OC)N(C)[C@H]3[C@@](O)(C(=O)OC)[C@H](OC(C)=O)[C@]5(CC)C=CCN6CC[C@]43[C@@H]65)C2)C1` it is -0.23%.
Take `CC1=NNC(=O)C1CCC(=O)N/N=C\c1cccc(Cl)c1` (stereo not drawn): the activation is -5.62%.
On to `COc1cc(C)nc(N2CCCC(C(=O)NCC(C)C)C2)n1` (stereo not drawn), for which the activation is -8.78%.
On to `c1ccc(CN=C2Nc3ccccc3CS2)nc1`, for which the activation was -3.81%.
As to `CCN(CC)C(=O)Cn1cc(S(=O)(=O)CC(=O)NCc2ccc3c(c2)OCO3)c2ccccc21`, the activation was -1.14%.
Regarding `CC(NS(=O)(=O)c1ccccc1)c1n[nH]c(=S)n1-c1ccccc1` (stereo not drawn), the activation was -0.57%.
The figure for `COc1ccccc1NC(=O)C1CCCN1S(=O)(=O)c1ccc(Cl)cc1` (stereo not drawn) is -9.31%; for `CC(C)C[C@H]1CNC(=O)C(=O)N1C[C@@H]1CCCN1C[C@H](Cc1ccccc1)N1C[C@H](CC(C)C)N(CC2CCCCCC2)C(=O)C1=O` it is -1.34%; for `O=C(NC1CCc2ccccc21)C12CN(Cc3ccccc3)CC1C(c1cccc([N+](=O)[O-])c1)=NO2` (stereo not drawn) it is -4.81%.
The figure for `COc1ccc(C(CNC(=O)CSc2ccccc2)N2CCOCC2)cc1` (stereo not drawn) is -2.38%; for `COc1ccc(OC)c(NC(=O)COC(=O)Cc2ccsc2)c1` it is -3.82%.
For `COc1ccc(C(CNC(=O)c2cc3c(s2)CCCC3)N2CCOCC2)cc1` (stereo not drawn), the activation is 9.37% (active).
For `NC(=O)c1cc(-c2cccnc2)nc2ccc(Br)cc12`, the activation was -2.46%.
The figure for `O=c1oc2ccc(C#CC3(O)CCCCC3)cc2cc1-n1cc(-c2ccsc2)nn1` is -0.09%; for `Cc1cccc(NC(=O)CSc2nnc(CCCCCNC(=O)OC(C)(C)C)o2)c1C` it is -0.45%; for `Cc1ccc2c(CC(=O)NCc3cccs3)coc2c1` it is -2.6%.
In the case of `Cn1c(=O)c2[nH]c(NCC3CCCO3)nc2n(-c2ccccc2)c1=O` (stereo not drawn), the activation was -0.78%.
For `COc1ccc([C@H]2N[C@]3(CCCN(CC4CCCCC4)C3=O)[C@H]3C(=O)N(C)C(=O)[C@@H]23)cc1`, the activation was -4.49%.
Turning to `C[C@H](NC(=O)c1ccccc1Cl)C(=O)OCC(=O)N1CCN(c2ccccc2)CC1`, the activation was 1.01%.
Regarding `COc1ccccc1CNC(=O)c1cc(-c2cc(F)ccc2OC)n[nH]1`, the activation was 1.13%.
As for `CC(C)(C)N1C(=O)c2c(C(=O)OCc3ccccc3)[nH]c(-c3ccccc3)c2C1=O`, the activation is -2.85%.
Take `COc1cc(C(=O)OCCCN2CCOCC2)cc(OC)c1OC`: the activation was -0.8%.
As to `CC(=O)Nc1ccc(NC(=O)C2CCCN(S(=O)(=O)c3ccc(Cl)cc3)C2)cc1` (stereo not drawn), the activation was -1.47%.
Consider `CCOc1ccc2nc(N3CCCN(C(=O)Nc4ccccc4C)CC3)c(C#N)cc2c1`, for which the activation was -1.05%.
As to `CC(C)COC(=O)n1c(=O)oc2ccc(S(=O)(=O)N3CCCCC3)cc21`, the activation was -0.43%.
Turning to `COc1ccc(NC(=O)COC(=O)CNC(=O)C2CCCCC2)cc1`, the activation was -4.73%.
Consider `Cn1c(CCCOc2ccc(Cl)cc2Cl)n[nH]c1=S`, for which the activation is -3.29%.
As to `COc1ccc(N2CCN(S(=O)(=O)c3cc4c5c(c3)C(C)C(=O)N5CCC4)CC2)cc1` (stereo not drawn), the activation was 0.45%.
The figure for `CC1(C)CC(=O)C(C=NCc2cccnc2)=C(O)C1` is -1.39%.
For `NC(N)=Nc1nc2ccc(Br)cc2c(=O)[nH]1`, the activation is -1.23%.
As to `CCOc1ccccc1OCCCNCc1ccccc1`, the activation is 8.23% (active).
`O=C(Nc1ccccc1)c1nnsc1S(=O)(=O)c1ccc(Cl)cc1`: the activation was -11.8%.
For the compound `COc1ccc(NC(=O)NCc2ccc3c(c2)OCO3)c(OC)c1`, the activation is -3.53%.
The same measure for `Cc1ccc(NC(=O)c2cc([N+](=O)[O-])ccc2Cl)c(O)c1`: -10%.
On to `Cc1ccc(C(=O)COC(=O)CCN2C(=O)C3C4CC(C(Br)C4Br)C3C2=O)cc1` (stereo not drawn), for which the activation is -3.01%.
As for `CCOc1cccc(-n2nnnc2-c2ccc(OC)cc2)c1`, the activation was 15.8% (active).
Regarding `COc1ccc(/C=C/C2=CC(C)(C)NC(=S)N2)c(OC)c1`, the activation was -3.37%.
For `CCCc1c(C)nc2c(Br)cccc2c1Cl`, the activation was -2.47%.
As for `COc1ccc(CN(C)C(=O)Cc2c[nH]c3ccccc23)c(OC)c1OC`, the activation was -0.09%.
Turning to `CCCCNC(=O)C1(c2ccc(OC)cc2)CCOCC1`, the activation was 2.44%.
Take `COc1cc(OC)cc(-c2c(C#Cc3ccsc3)c3cc(-c4ccc(SC)cc4)ccc3n2C)c1`: the activation is -0.65%.
`CCOc1ccccc1NC(=O)C1CCCN(C(=O)Nc2ccccc2)C1` (stereo not drawn): the activation was -2.87%.
On to `C=C(C)C1CC=C(C)/C(=N\NC(=O)CNc2ccccc2OC)C1` (stereo not drawn), for which the activation was -4.34%.
Turning to `COc1ccccc1-n1cn[nH]c1=S`, the activation was 9.25% (active).
`COc1ccc(C2=NN(C(=O)CSc3nc(=O)n4ccc(C)cc4n3)C(c3ccc(C)cc3)C2)cc1` (stereo not drawn): the activation is -4.23%.
For the compound `O=C1CCC(C(=O)N2CCC(O)(c3ccccc3)CC2)CN1CCc1ccccc1` (stereo not drawn), the activation was -3.3%.
The figure for `Cc1nc(NNC(=O)c2ccccc2)cc(-c2ccccc2)n1` is 1.76%; for `Cc1ccc(C)c(NC(=O)CSc2nnc(Cc3cccn3C)n2-c2ccc(F)cc2)c1` it is 9.61% (active).
`COC(=O)C1[C@H]2SC(C)(C)C(C(=O)OC)N2C(=O)N1Cc1nc2ccccc2s1` (stereo partly drawn): the activation is -2.77%.
For `C=CCn1c(SCC(=O)/C(C#N)=C(\C)N)nc2sc(C)c(C)c2c1=O`, the activation was -12.1%.
For `CC1(C)SC2C(NC(=O)COc3ccccc3)C(=O)N2C1C(=O)O` (stereo not drawn), the activation is -2.47% and -3.56%.
`NC(=O)NCCCC(=O)O`: the activation was 5.76%.
On to `CCn1c(=S)[nH]c2sc3c(c2c1=O)CCCCC3`, for which the activation is 1.11%.
For the compound `O=C(NCCOc1ccccc1)N1[C@H]2CC[C@@H]1C=C(c1ccc(F)cc1OCc1ccccc1)C2`, the activation was -0.63%.
Consider `O=S1(=O)C=C(SCCN2CCCC2)c2ccccc21`, for which the activation was 3.43%.
Take `Fc1ccccc1COc1ccccc1CNCc1ccncc1`: the activation is -0.5%.
For `CSCCC1NC(=O)N(CC(=O)Nc2cccc(S(=O)(=O)N3CCCCCC3)c2)C1=O` (stereo not drawn), the activation is 15.5% (active).
On to `Cc1ccc(S(=O)(=O)n2nc(OC(=O)C(C)(C)C)cc2N)cc1`, for which the activation is 19.7% (active).
On to `O=C(CCN1CCN(c2ccccc2)CC1)NNC(=S)Nc1ccccc1`, for which the activation was 12.7% (active).
In the case of `CCS(=O)(=O)c1ccc2c(c1)N(S(=O)(=O)c1ccccc1)CC(C(=O)O)O2` (stereo not drawn), the activation is -3.49%.
As for `COc1ccc2nc(N3CCCC(O)C3)c(C#N)cc2c1` (stereo not drawn), the activation was 19.6% (active).
The figure for `Nc1ccc2[nH]c(=S)sc2c1` is 0.61%.
As to `CCOC(=O)c1cc(-c2ccccc2C)n(Cc2cc(C)no2)n1`, the activation was -2.88%.
`COc1ccc(S(=O)(=O)N(C)C)cc1NC(=O)COC(=O)c1n[nH]c2ccccc12`: the activation is -0.9%.
The figure for `CCOc1ccc2[nH]c(=S)sc2c1` is 8.43% (active); for `C=C(C)C(=O)O[C@H]1C/C(C)=C\C(=O)/C=C(\C)[C@H](O)[C@@H]2OC(=O)C(=C)[C@@H]21` it is -5.09%; for `COc1ccc(NC(=O)CN(C)C(=O)/C=C/c2cn(Cc3ccccc3)nc2-c2cccnc2)cc1` it is -3.42%.
For the compound `Cc1cccc(NC(=O)Cn2c(=O)n(Cc3ccccc3)c(=O)c3c(C)c(C)sc32)c1`, the activation was -2.33%.
The same measure for `O=C(CSc1ccccc1)Nc1cccc(S(=O)(=O)N2CCCCC2)c1`: -2.42%.
For the compound `Oc1cc(O)c2c(c1)OC(c1ccc(O)c(O)c1)C(O)C2` (stereo not drawn), the activation was -3.17%.
On to `O=C1[C@@H]2C(Cc3ccc(O)cc3)NC3(C(=O)Nc4ccc(F)cc43)[C@@H]2C(=O)N1c1ccc(F)cc1` (stereo partly drawn), for which the activation was -1.38%.
On to `CCCN(CC(=O)Nc1ccccc1C)C(=O)c1ccc2[nH]c3c(c2c1)CC(C)CC3` (stereo not drawn), for which the activation is 17.2% (active).
The same measure for `CN(C(=O)c1cccc(NC(=O)Cc2ccc(NC(=O)C3CCCN(C(=O)C4CC4)C3)cc2)c1)C1CC1` (stereo not drawn): -5.02%.
Consider `CCOC(=O)[C@H]1Nc2ccc(Cl)cc2[C@@H]2[C@H]1C1CC(c3ccccc31)N2C(=O)OCc1ccccc1` (stereo partly drawn), for which the activation was -4.81%.
As for `S=c1[nH]nc2c3c4c(sc3ncn12)CCCC4`, the activation is 12.9% (active).
Turning to `O=C1C(Sc2cccc(F)c2)=C[C@@]2(O)CC[C@@H](O)[C@]1(Sc1cccc(F)c1)[C@H]2O`, the activation is 11.4% (active).
With `CN(C)S(=O)(=O)c1ccc(NC(=O)COC(=O)c2n[nH]c3ccccc23)cc1`, the activation is 14.2% (active).
The same measure for `CN(/C(=N/S(=O)(=O)c1cccs1)c1ccccc1)c1ccc(O)cc1`: -3.66%; for `Cc1cc(=O)oc2c1ccc1ccccc12`: -2.71%; for `CCCNCc1cc(OCC)c(OCC(=O)Nc2ccccc2)cc1Br`: -1.95%.
`C/C=C/C(=O)OCC(=O)Nc1ccc(F)cc1Cl`: the activation is -7.53%.
As for `COc1ccc(NC(=O)CSc2nnnn2-c2cccc(OC)c2)cc1`, the activation was -2.59%.
The figure for `CCN(C(=O)Cc1nc(N)n[nH]1)C1(C(=O)Nc2ccccc2)CCCCC1` is -1.75%; for `CCOc1ccc(C(C)=O)cc1COC(=O)CN1C(=O)NC2(CCCC2)C1=O` it is -2.45%.
